Measurements from PubChem BioAssay (Tox21).
Inconclusive results are not listed. A number with no mark means an inactive call. Activity calls are given as the source filed them. Calls come from the whole dose curve; as a rule, active = well fitted cell-killing curve with a large enough effect in the repeat runs; inconclusive = weak or mixed curves; inactive = no such curve, though single readings can be large or run the other way.

experiment: qHTS assay to identify small molecule antagonists of the androgen receptor (AR) signaling pathway - cell viability counter screen (AID 743033; note: nearly all actives have a fitted effect of over 45% in size); details: AR-bla HEK293 viability, CellTiter-Glo luminescence, 16 h; series mostly up to 58.5 µM; activity change, negative = cytotoxicity: at the top concentration
Excerpt: National Center for Advancing Translational Sciences [NCATS]
NIH Chemical Genomics Center [NCGC]
U.S. Environmental Protection Agency [EPA]
National Institutes of Environmental Health Sciences [NIEHS]
National Toxicology Program [NTP]
U.S. Food and Drug Administration [FDA]
Androgen receptor (AR), a nuclear hormone receptor, plays a critical role in AR-dependent prostate cancer and other androgen related diseases. Endocrine disrupting chemicals (EDCs) and their interactions with steroid hormone receptors like AR may cause disruption of normal endocrine function as well as interfere with metabolic homeostasis, reproduction, developmental and behavioral functions. To identify the compounds that inhibit AR signaling, GeneBLAzer AR-UAS-bla-GripTite cell line (Invitrogen, Carlsbad, CA, USA) containing a beta-lactamase reporter gene under control of an Upstream Activator Sequence (UAS) stably integrated into HEK293 cells was used to screen the Tox21 10K compound library. The cytotoxicity of the Tox21 compound library against the AR-bla cell line was tested in parallel by measuring the cell viability using CellTiter-Glo assay in the same wells.
Tox21 Assay Protocol Summary:
AR-bla cells were dispensed at 2,000 cells/5 uL of assay medium per well into black wall/clear-bottom 1536-well plates using a Multidrop Combi (ThermoFisher Scientific, Waltham, MA) dispenser. After the assay plates were incubated at a 37C and 5% CO2 for 4 hr, 23 nL of compounds dissolved in DMSO, positive controls or DMSO only was transferred to the assay plate by a Pintool station (Kalypsys, San Diego, CA), followed by addition of 1 uL of agonist (R1881) in culture medium using a Bioraptr Flying Reagent Dispenser (FRD) workstation (Beckman Coulter, Indianapolis, IN, USA). The plates were incubated at a 37C and 5% CO2 for 16 h. After 1 uL of LiveBLAzerTM B/G FRET substrate was added using a Bioraptr FRD, the plates were incubated at room temperature for 2 h and fluorescence intensity was measured by an Envision plate reader (PerkinElmer, Shelton, CT). For cell viability readout that measures cytotoxicity, 4 ul/well of CellTiter-Glo reagent was added into the assay plates using a Bioraptr FRD. After 30 min incubation at room temperature, the luminescence intensity in the plates was measured using a ViewLux (PerkinElmer) plate reader.
% is set by controls: 0 for no effect and ±100 for the full control effect.

Row | SMILES | activity change, negative = cytotoxicity | Potency
1 | CC(COCCO)OCCO (stereo not given) | 4.7% | 
2 | CO[C@@H]1[C@H](OC(=O)/C=C/C=C/C=C/C=C/C(=O)O)CC[C@]2(CO2)[C@H]1[C@@]1(C)O[C@@H]1CC=C(C)C | -18.8% | 
3 | CCCCCC[C@@H](O)C/C=C\CCCCCCCC(=O)OC | -1.46% [at 78.9 µM] | 
4 | O=C(c1ccc(F)cc1)C1CCN(CCn2c(=S)[nH]c3ccccc3c2=O)CC1 | -24.2% | 
5 | O=C(OCCc1ccccc1)c1ccccc1 | -8.12% | 
6 | CCO[C@H](Cc1ccc(OCCc2ccc(OS(C)(=O)=O)cc2)cc1)C(=O)O | 0.882% | 
7 | CCOC(=O)C1=C[C@]2(CC)CCCN3CCc4c(n1c1ccccc41)[C@@H]32 |  | inactive
8 | NCC(=O)O | 8.71% | 
9 | CCC(CC)Nc1ccc(C)c(C)c1 | -0.95% | 
10 | O=C(O)c1ccco1 | 6.93% | 
11 | CN(C)CCN(Cc1ccccc1)c1ccccn1 | 12% | 
12 | CCOC(=O)COC(=O)c1cc(Oc2ccc(C(F)(F)F)cc2Cl)ccc1[N+](=O)[O-] | -6.34% | 
13 | CCOc1ccc(N=Nc2ccc(/C=C/c3ccc(N=Nc4ccc(OCC)cc4)cc3S(=O)(=O)O)c(S(=O)(=O)O)c2)cc1 | 0.379% | 
14 | CC[N+]1(CC)CCC(=C(c2ccccc2)c2ccccc2)C1C (stereo not given) | 6.84% | 
15 | CN(C)c1ccc(C(c2ccccc2)c2ccc(N(C)C)cc2)cc1 | -2.87% | 
16 | CCCCNc1ccc(C(=O)OCCOCCOCCOCCOCCOCCOCCOCCOCCOC)cc1 | 1.42% [at 27 µM] | 
17 | CC1=CC=C(C(C)C)CC1 | 0.385% | 
18 | CCCCCCCCCCCCCCCCOS(=O)(=O)O | -7.21% | 
19 | CN1C[C@H]2c3ccccc3Oc3ccc(Cl)cc3[C@@H]2C1 | 0.7% | 
20 | CC(CSC(=O)c1ccccc1)C(=O)N1C[C@@H](Sc2ccccc2)C[C@H]1C(=O)O (stereo not given in full) | 1.35% | 

Row | SMILES | activity change, negative = cytotoxicity | Potency
21 | CN(C)CCN(Cc1ccc(Cl)cc1)c1ccccn1 | -6.79% [at 27 µM] | 
22 | ClCCOCCOCCCl | 2.98% | 
23 | COc1ccc(C(=O)N2CCN(CC(=O)N3CCOCC3)CC2)cc1 | 1.2% | 
24 | C=C1C(=C/C=C2\CCC[C@]3(C)[C@@H]([C@H](C)/C=C/[C@@H](O)C4CC4)CC[C@@H]23)C[C@@H](O)C[C@@H]1O | -9.8% | 
25 | CCN(CC)CCOC(=O)C(c1ccccc1)C1CCCCC1 (stereo not given) | -13.1% | 
26 | Cc1ccc(N=Nc2c(O)c(C(=O)O)cc3ccccc23)c(S(=O)(=O)O)c1 | -0.883% | 
27 | CCOc1ccc(O)cc1 | 8.75% | 
28 | Cn1c(=O)cc(Oc2ccc(F)cc2F)c2cnc(NCC(C)(C)O)nc21 | -4.86% | 
29 | Nc1cccc(S(=O)(=O)c2cccc(N)c2)c1 | -18.1% | 
30 | N=c1ccn2c(n1)O[C@H]1[C@H](O)[C@@H](CO)O[C@H]12 |  | inactive
31 | COC(C)OC | 0.629% | 
32 | CCOC(=O)C(F)(F)F | 6.44% | 
33 | C[N+](C)(C)CCOC(=O)CCC(=O)OCC[N+](C)(C)C | -3.65% | 
34 | C#CCN(C)CCCOc1ccc(Cl)cc1Cl | -15.7% | 
35 | O=C(O)C(S)C(S)C(=O)O (stereo not given) | 3.57% | 
36 | CCn1cc(C(=O)O)c(=O)c2cnc(N3CCNCC3)nc21 | 9.79% [at 27 µM] | 
37 | Cc1cc(C(=O)O)ccc1[N+](=O)[O-] | -1.34% | 
38 | C=C1[C@H]2CC[C@@H]3[C@H]2C(C)(C)CCC[C@]13C | 0.008% | 
39 | CN(C)c1ccc(CCO)cc1 | 3.22% | 
40 | CC(C)Nc1ccc(NC(C)C)c2c1C(=O)c1ccccc1C2=O | 2.71% | 
